Source: PubChem (several laboratories)
Rows were chosen to be rich in hits. Some 2.6% of all compounds tested hit in one or more screens of this group.
eIF4H inh – inhibitors of RNA binding by human eIF4H. inhibition, % at 35 µM. hit rate 0.94% among 290,000. eIF4H fluorescence polarization binding assay. AID 2012. Q15056;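 also: calls also rest on retests at 20 µM and on dose response follow-up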
MLLE-PAM2 inh – inhibitors of microRNA-mediated deadenylation, human PABP1 MLLE binding. P11940. hit rate 0.36% among 360,000. GST-MLLE / FITC-PAM2 fluorescence polarization. inhibition, % at 20 µM; in the data active = inhibition above about 35%, passing the limit was not always enough;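 also: plate controls were DMSO wells with GST-MLLE for no effect and wells lacking GST-MLLE protein for full effect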
ABCB6 inh 2 – human ABCB6 transporter inhibition | hit rate 0.19% among 360,000 | K562-ABCB6 porphyrin accumulation, flow cytometry, 1 h; active compounds read low | fluorescence ratio to DMSO, % at 10 µM;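 active = fluorescence ratio to DMSO below 75%, the collection mean minus 3 SD; inconclusive = too few cells collected in the well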;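 also: signal is porphyrin accumulated inside mitochondria; 100% equals median channel fluorescence of DMSO control wells; lower ratio means ABCB6 inhibition with less porphyrin fluorescence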
Target sequence (Q9NP58 whole entry, looked up): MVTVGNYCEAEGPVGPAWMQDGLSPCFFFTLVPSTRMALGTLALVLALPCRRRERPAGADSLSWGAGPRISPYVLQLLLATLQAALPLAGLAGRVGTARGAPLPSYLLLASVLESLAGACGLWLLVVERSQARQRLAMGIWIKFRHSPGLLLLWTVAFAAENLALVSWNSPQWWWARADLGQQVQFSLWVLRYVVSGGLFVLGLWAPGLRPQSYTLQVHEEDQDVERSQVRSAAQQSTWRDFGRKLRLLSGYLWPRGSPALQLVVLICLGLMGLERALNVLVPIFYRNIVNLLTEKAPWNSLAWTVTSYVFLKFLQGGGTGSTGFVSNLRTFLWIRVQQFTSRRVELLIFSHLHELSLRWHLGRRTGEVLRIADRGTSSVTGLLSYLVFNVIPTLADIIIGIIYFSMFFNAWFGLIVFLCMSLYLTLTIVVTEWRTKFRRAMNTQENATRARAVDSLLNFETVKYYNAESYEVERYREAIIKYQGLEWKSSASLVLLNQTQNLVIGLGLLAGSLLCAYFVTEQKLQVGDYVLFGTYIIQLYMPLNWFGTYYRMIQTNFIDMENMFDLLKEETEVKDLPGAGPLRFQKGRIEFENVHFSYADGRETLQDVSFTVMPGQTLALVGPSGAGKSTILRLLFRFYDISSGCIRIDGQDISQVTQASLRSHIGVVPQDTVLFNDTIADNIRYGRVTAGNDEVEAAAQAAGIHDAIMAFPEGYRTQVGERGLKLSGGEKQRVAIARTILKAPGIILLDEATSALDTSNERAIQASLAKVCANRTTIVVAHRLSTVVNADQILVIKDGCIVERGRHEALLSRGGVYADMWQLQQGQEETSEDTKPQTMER
PHOSPHO1 block – PHOSPHO1 (human) inhibition | recombinant PHOSPHO1, absorbance phosphatase assay | inhibition, % at 13.3 µM | hit rate 1.1% among 290,000 | Q8TCT1; in the data active = inhibition above about 60%
PABP FP inh – blocks human PABP binding to poly(A) RNA; calls only at 35 µM; P11940; fluorescence polarization; hit rate 1% among 290,000; AID 2014;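 also: calls also rest on retests at 20 µM and on dose response follow-up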
AI-2 QS mod – Vibrio harveyi AI-2 quorum sensing modulation; activity change, % at 7.5 µM; hit rate 0.4% among 300,000; Vibrio harveyi JMH597 AI-2 luminescence/OD600 ratio, 9 h; active compounds read low; strain lacks LuxN and CqsS sensors; 0 = neutral-control median; in the data active = activity change below about -75%, passing the limit was not always enough; inconclusive = no clear call, values can overlap the other calls;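 also: luminescence divided by OD600 gain over 9 h not by final OD600 alone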
JMH597 growth – retest: blocks Vibrio harveyi JMH597 growth. shares compounds with AI-2 QS mod. OD600 absorbance, 9 h; lacks LuxN and CqsS sensors. growth inhibition, % at 7.5 µM. hit rate 1% among 750;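 active = every replicate shows growth inhibition above 50%; inconclusive = at least half, but not all, replicates pass that cutoff; inactive = fewer than half of replicates pass it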
BB721 const-QS lum – retest counter-screen: lowers luminescence of constitutive-QS Vibrio harveyi BB721; shares compounds with AI-2 QS mod; 9 h; inhibition, % at 7.5 µM; hit rate 95% among 750; AID 2727;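 active = inhibition above about 80% in every replicate, not just on average, limit read from the data; inconclusive = at least half of replicates past the limit, but not all; inactive = fewer than half of replicates past the limit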
BB721 growth rt – retest Vibrio harveyi BB721 growth inhibition; shares compounds with AI-2 QS mod; OD600 absorbance, 9 h; growth inhibition, % at 7.5 µM; hit rate 3% among 750; AID 2728;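 active = every replicate shows growth inhibition above 50%; inconclusive = at least half but not all replicates above 50% inhibition; inactive = under half of replicates above 50% inhibition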
JMH597 AI-2 mod – Vibrio harveyi AI-2 signaling luminescence modulation – JMH597 strain, confirmation. shares compounds with AI-2 QS mod. Vibrio harveyi JMH597 AI-2 quorum sensing luminescence, 9 h; luxN and CqsS knockout, AI-2 only. inhibition, % at 7.5 µM. hit rate 97% among 750. AID 2736;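 active = every replicate shows more than 75% inhibition of signal versus neutral control wells; inconclusive = half to three quarters of replicates exceed 75% inhibition; inactive = fewer than half of replicates exceed 75% inhibition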
* marks the source's active call; other numbers are inactive results; i = inactive; ? = inconclusive; . = not tested or not shown. Unless noted, no rule for the calls is given here.

SMILES | eIF4H inh | MLLE-PAM2 inh | ABCB6 inh 2 | PHOSPHO1 block | PABP FP inh | AI-2 QS mod | JMH597 growth | BB721 const-QS lum | BB721 growth rt | JMH597 AI-2 mod
Cc1cc(C)cc(Cn2cc(CN3CC(N4CCCCC4)CS3(=O)=O)nn2)c1 (centres undefined) | . | . | 95 | . | . | . | . | . | . | .
COC(=O)c1sc(=S)sc1C(=O)OC | 8 | 52* | 100 | 48 | i | 4 | . | . | . | .
Cc1sc2ncnc(OCC(=O)c3ccc(S(=O)(=O)N4CCCC4)cc3)c2c1C | -10 | -4 | 96 | -12 | i | -90* | ? | 98* | 69* | 99*
COc1ccccc1Nc1nc(-c2sc(NC(=O)c3ccc([N+](=O)[O-])cc3)nc2C)cs1 | -3 | . | . | -113 | i | 14 | . | . | . | .
Cc1ccc(C#N)c(SCc2ccccc2[N+](=O)[O-])n1 | -7 | 12 | 95 | 3 | i | 45 | . | . | . | .
COc1ccc(CN2CCN(c3ncccn3)CC2)c(C)c1C | 9 | -1 | 97 | . | i | 16 | . | . | . | .
CC(=O)c1cccc(NC(=O)COC(=O)c2n[nH]c3ccccc23)c1 | -4 | 0 | 96 | 4 | i | -81* | 11 | 95* | -3 | 97*
COc1ccc(OCC(=O)Nc2ccc(S(=O)(=O)N3CCCC3)cc2)cc1 | 5 | -8 | 98 | 40 | i | ? | 24 | 95* | 28 | 99*
Cc1ccc(CNC(=O)Nc2ccc(Cl)cc2)cc1 | -10 | 0 | 99 | -34 | i | -83* | -22 | 86* | -21 | 90*
C=C(C)CSc1nc2sc3c(c2c(=O)n1C1CCCCC1)CCN(C)C3 | 19 | -38 | 96 | 16 | i | 15 | . | . | . | .
COC(CNC(=O)Cc1c(C)nc2c(-c3ccccc3)c(C)nn2c1C)OC | 1 | 11 | 92 | -17 | i | 42 | . | . | . | .
Cc1ccc(O)c(CNc2ccc(S(=O)(=O)Nc3nccs3)cc2)c1 | -18 | 3 | 97 | 24 | i | -89* | 19 | 93* | 28 | 95*
C=CCn1c(-c2cccn(Cc3ccccc3)c2=O)n[nH]c1=S | -1 | 8 | 102 | -67 | i | 13 | . | . | . | .
CC1=C(C(=O)N2CCOCC2)CC(CC(=O)NC2CCCCC2)C(=O)N1Cc1ccc(C(C)(C)C)cc1 (centres undefined) | . | 4 | 99 | . | . | . | . | . | . | .
Cc1ccc(CSc2nnc(-c3cccnc3)n2N)cc1 | 0 | -17 | 99 | 45 | i | -90* | -8 | 96* | -1 | 97*
COC(=O)c1cccc(NC(=O)Cn2nnc3ccccc32)c1 | -4 | 5 | 89 | 13 | i | -84* | 12 | 90* | 8 | 93*
Cc1ccc(/C=C/C(=O)c2ccc(O)cc2)cc1 | -2 | -17 | 100 | -1 | i | -94* | -7 | 97* | -22 | 98*
CCc1nc2ccc(C(=O)N3CCCC(C(N)=O)C3)cn2c1N(CCC(C)C)CCN(C)C (centres undefined) | . | -8 | 92 | . | . | . | . | . | . | .
CCCc1nnc(NC(=O)CCN2C(=O)c3ccccc3C2=O)s1 | 6 | 5 | 98 | 1 | i | -87* | 13 | 94* | 34 | 96*
O=C1S/C(=C\c2ccc(N3CCOCC3)o2)C(=O)N1Cc1c(F)cccc1Cl | 24 | i | 283 | 10 | i | -12 | . | . | . | .
O=C(Cn1c(=O)oc2cc(S(=O)(=O)N3CCCC3)ccc21)NCc1ccccn1 | -8 | -5 | 104 | 38 | i | -97* | 6 | 99* | -52 | 99*
COc1cccc(OCc2cc(/C=N/Nc3ccc(C(=O)O)cc3)ccc2OC)c1 | 16 | -21 | 108 | 2 | i | -84* | 19 | 92* | 5 | 95*
CC(=O)NN1C(=O)/C(=C\c2ccc(Br)o2)SC1=S | 95 | 11 | 125 | -11 | i | 31 | . | . | . | .
O=C(CSc1nnc(COc2ccccc2)n1-c1ccccc1)c1ccccc1 | 0 | -104 | 102 | 76* | i | -7 | . | . | . | .
Cc1ccc(CC(=O)O/N=C(\N)c2ccccn2)cc1 | 1 | 7 | 104 | 10 | i | -84* | 25 | 87* | 22 | 91*
SMILES | eIF4H inh | MLLE-PAM2 inh | ABCB6 inh 2 | PHOSPHO1 block | PABP FP inh | AI-2 QS mod | JMH597 growth | BB721 const-QS lum | BB721 growth rt | JMH597 AI-2 mod
O=C(Cn1nnc(-c2ccccc2)n1)c1ccccc1 | -10 | -14 | 100 | -24 | i | -94* | 28 | 98* | 2 | 99*
COc1ccc(NC(=O)C(Cl)=C(Cl)Cl)cn1 | 6 | 4 | 103 | 20 | i | 6 | . | . | . | .
CC(C)CNC(=O)C1(C)CCCN1C(=O)C(C)(C)Oc1ccc(Cl)cc1 (centres undefined) | . | -7 | 107 | . | . | . | . | . | . | .
O=C(Cn1c(=O)oc2cc(S(=O)(=O)NCc3ccccc3)ccc21)NCc1ccco1 | 0 | 6 | 97 | -2 | i | ? | 5 | 100* | -47 | 100*
COc1ccccc1CNC(=O)C1(C)CCN1C(=O)Cc1ccc(-c2ccccc2)cc1 (centres undefined) | . | -8 | 100 | . | . | . | . | . | . | .
CCSCCOC(=O)C1=C(C)NC2=C(C(=O)CCC2)C1c1coc2ccccc2c1=O (centres undefined) | -7 | 5 | 90 | 63* | i | 6 | . | . | . | .
COc1ccc2nc(NNC(=O)C3COc4ccccc4O3)sc2c1 (centres undefined) | 10 | -34 | 98 | -4 | i | -85* | 28 | 92* | 23 | 95*
O=C(COC(=O)c1cccc2ccccc12)NCCCc1ccccc1 | 2 | -7 | 94 | -3 | i | 27 | . | . | . | .
c1ccc(OCc2nc(-c3cccs3)no2)cc1 | -3 | 0 | 96 | 12 | i | -84* | 24 | 96* | 11 | 97*
CC1(C(=O)Nc2ccc3c(c2)OCO3)CCN1C(=O)CCc1ccc(Cl)cc1Cl (centres undefined) | . | -1 | 96 | . | . | . | . | . | . | .
COc1ccc(Sc2nnc(Cc3ccccc3)c3ccccc23)cc1 | -11 | 40* | 101 | 18 | i | 5 | . | . | . | .
O=C(O)c1ccc(NCc2cccnc2)cc1 | -10 | 16 | 102 | 6 | i | 19 | . | . | . | .
COc1ccccc1N1C(=O)CC(Sc2nccc(C)n2)C1=O (centres undefined) | 0 | 21 | 97 | -48 | i | -1 | . | . | . | .
Cc1ccccc1C(=O)O/N=C(\N)Cc1cccs1 | -5 | 24 | 97 | 23 | i | -87* | -7 | 95* | -8 | 96*
